In the supplement of paper PMC10849652:
The full data set covers some 7,900 targets. This sample favours those with a hit. About 0.6% of all pairs of compound and target were hits.

Compound: C1=CC(=CC=C1C2=NC3=C(N2)C=C(C=C3)C(=O)N)OC4=CC=C(C=C4)Cl
Experiment: log2 fold change, soluble protein after heating vs DMSO (PISA); higher = thermal stabilisation; K562 cells, 10 uM, 30 min; active = over 0.2 and 3.5 SD of the protein, either way, in both replicates (recomputed)
Summary of the method: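 Values are thermal stability changes relative to control samples and are taken from duplicates. They are stated as log2 fold changes. Before quantification by TMTpro 16plex LC-MS/MS with equalised channel sums, K562 cells at 2×10^6 cells/mL were treated with 10 μM compound for 30 min, heated in aliquots for 3 min across 48°C-58°C, pooled, extracted in PBS with 0.5% NP-40 at 4°C, and centrifuged at 21,000xg for 90 min to give the soluble supernatant.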

UniProt P22830, sequence (P22830 whole entry, looked up): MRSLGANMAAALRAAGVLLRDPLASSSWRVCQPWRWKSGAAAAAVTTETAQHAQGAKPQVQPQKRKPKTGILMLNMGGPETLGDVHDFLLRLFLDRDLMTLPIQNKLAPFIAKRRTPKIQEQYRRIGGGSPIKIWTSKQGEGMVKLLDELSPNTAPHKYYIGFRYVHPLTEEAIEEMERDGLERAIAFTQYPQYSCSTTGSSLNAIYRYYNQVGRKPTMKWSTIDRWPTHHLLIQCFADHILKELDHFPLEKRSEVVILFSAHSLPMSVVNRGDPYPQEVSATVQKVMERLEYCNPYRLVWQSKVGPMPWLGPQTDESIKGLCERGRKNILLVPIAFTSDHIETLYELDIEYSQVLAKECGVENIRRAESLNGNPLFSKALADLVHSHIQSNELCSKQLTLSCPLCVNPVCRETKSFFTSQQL
UniProt P85037, sequence (P85037 whole entry, looked up): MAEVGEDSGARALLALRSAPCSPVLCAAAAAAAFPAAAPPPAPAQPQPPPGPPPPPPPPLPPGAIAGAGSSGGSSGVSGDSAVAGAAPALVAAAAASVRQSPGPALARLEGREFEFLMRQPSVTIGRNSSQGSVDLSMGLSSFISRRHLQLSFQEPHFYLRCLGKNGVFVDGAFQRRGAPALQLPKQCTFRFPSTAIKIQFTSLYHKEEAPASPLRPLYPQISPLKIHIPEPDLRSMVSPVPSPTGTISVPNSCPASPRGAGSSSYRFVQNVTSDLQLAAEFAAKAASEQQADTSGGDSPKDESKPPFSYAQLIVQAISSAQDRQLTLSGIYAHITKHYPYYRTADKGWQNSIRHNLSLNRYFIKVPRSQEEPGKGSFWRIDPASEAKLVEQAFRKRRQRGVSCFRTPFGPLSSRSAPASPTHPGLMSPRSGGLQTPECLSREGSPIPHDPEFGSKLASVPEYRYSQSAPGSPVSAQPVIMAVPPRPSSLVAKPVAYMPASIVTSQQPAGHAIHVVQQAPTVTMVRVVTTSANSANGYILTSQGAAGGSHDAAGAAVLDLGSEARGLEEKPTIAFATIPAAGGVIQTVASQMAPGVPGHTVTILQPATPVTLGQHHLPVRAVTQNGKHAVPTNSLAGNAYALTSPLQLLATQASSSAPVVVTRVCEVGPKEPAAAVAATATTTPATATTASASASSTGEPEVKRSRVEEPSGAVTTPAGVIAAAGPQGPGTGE
UniProt Q8N9F7, sequence (Q8N9F7 whole entry, looked up): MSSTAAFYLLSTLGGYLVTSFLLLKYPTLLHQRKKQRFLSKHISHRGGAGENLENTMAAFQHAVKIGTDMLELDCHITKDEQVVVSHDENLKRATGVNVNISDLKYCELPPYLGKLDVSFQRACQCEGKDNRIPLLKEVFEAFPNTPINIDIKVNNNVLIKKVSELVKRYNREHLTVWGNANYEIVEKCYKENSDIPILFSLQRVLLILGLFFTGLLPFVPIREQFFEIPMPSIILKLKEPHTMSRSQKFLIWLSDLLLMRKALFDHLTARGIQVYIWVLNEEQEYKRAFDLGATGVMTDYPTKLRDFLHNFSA
UniProt Q9H4A6, sequence (Q9H4A6 whole entry, looked up): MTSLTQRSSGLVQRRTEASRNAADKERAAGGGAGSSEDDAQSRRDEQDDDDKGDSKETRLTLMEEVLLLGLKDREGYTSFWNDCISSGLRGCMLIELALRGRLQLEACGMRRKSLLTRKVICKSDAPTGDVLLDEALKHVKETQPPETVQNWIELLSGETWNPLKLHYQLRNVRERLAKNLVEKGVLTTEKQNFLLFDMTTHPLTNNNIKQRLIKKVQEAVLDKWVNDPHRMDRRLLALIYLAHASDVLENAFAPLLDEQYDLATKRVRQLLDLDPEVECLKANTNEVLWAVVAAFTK
UniProt P22087, sequence (P22087 whole entry, looked up): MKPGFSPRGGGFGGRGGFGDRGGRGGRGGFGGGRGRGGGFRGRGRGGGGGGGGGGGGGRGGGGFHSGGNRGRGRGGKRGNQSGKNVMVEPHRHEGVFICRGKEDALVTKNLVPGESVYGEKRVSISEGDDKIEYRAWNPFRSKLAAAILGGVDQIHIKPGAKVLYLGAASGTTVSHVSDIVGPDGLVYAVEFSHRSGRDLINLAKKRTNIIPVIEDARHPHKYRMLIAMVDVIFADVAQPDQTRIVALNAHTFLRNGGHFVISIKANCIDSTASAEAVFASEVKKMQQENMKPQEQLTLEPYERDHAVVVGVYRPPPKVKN
UniProt Q9NP66, sequence (Q9NP66 whole entry, looked up): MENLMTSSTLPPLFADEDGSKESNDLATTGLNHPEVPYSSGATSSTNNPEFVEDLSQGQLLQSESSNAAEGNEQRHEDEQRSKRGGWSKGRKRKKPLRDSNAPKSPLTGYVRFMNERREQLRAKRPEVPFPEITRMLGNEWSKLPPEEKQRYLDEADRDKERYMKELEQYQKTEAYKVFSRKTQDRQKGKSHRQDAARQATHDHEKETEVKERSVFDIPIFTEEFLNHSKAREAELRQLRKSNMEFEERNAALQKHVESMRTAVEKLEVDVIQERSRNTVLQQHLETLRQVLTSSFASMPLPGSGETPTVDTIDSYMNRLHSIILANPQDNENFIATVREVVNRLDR
UniProt P06865, sequence (P06865 whole entry, looked up): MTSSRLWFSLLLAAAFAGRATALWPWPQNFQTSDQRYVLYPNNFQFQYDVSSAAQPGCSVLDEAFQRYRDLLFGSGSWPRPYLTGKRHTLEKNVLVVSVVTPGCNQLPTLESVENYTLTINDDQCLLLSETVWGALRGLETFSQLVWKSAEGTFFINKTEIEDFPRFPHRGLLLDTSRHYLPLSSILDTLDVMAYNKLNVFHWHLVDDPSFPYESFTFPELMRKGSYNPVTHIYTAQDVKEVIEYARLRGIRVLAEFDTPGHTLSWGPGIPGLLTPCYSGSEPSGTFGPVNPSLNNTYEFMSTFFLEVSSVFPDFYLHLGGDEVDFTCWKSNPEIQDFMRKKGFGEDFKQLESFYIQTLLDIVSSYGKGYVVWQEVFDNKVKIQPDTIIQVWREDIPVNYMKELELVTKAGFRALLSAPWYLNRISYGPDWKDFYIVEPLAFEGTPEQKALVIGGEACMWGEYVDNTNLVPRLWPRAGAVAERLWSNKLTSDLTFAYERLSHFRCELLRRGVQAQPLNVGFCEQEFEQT
UniProt P09211, sequence (P09211 whole entry, looked up): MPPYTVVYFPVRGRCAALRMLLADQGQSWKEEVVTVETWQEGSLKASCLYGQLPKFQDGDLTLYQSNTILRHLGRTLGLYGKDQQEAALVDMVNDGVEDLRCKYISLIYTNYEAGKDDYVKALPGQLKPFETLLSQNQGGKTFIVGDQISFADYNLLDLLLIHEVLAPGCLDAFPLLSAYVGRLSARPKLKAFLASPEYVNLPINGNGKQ
UniProt P52597, sequence (P52597 whole entry, looked up): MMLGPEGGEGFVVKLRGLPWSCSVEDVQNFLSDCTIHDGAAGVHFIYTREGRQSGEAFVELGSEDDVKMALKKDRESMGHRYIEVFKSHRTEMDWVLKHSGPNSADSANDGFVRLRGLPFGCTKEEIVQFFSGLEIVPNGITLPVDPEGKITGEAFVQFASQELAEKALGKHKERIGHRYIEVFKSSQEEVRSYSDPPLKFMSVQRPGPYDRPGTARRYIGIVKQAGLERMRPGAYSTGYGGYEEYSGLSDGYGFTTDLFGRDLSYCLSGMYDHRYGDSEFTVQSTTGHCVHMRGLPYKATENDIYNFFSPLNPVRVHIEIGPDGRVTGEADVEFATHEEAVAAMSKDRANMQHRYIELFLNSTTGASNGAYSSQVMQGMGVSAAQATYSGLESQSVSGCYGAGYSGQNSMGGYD
UniProt P49841, sequence (P49841 whole entry, looked up): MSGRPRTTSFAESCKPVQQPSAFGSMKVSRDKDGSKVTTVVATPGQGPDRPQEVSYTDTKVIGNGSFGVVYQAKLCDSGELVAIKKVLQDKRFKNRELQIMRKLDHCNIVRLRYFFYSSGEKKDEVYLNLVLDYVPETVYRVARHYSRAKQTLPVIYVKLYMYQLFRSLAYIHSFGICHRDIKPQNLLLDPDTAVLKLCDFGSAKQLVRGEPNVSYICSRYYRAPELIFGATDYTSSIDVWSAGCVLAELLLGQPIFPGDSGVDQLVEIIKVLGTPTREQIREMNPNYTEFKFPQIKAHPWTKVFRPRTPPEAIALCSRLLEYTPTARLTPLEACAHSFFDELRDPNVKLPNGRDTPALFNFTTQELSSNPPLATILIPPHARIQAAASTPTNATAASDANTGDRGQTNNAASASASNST
UniProt P06280, sequence (P06280 whole entry, looked up): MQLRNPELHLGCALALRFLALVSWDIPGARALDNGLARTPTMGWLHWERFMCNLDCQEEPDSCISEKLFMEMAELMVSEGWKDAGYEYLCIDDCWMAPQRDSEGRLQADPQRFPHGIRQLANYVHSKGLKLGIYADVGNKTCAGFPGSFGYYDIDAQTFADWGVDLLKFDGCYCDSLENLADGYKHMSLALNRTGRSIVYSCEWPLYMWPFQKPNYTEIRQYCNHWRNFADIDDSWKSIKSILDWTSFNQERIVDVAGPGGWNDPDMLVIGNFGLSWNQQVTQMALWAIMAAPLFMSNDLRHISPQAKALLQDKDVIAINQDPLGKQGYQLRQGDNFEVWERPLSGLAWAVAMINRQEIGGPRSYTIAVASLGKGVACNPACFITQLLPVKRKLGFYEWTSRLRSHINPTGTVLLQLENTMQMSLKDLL
UniProt P31150, sequence (P31150 whole entry, looked up): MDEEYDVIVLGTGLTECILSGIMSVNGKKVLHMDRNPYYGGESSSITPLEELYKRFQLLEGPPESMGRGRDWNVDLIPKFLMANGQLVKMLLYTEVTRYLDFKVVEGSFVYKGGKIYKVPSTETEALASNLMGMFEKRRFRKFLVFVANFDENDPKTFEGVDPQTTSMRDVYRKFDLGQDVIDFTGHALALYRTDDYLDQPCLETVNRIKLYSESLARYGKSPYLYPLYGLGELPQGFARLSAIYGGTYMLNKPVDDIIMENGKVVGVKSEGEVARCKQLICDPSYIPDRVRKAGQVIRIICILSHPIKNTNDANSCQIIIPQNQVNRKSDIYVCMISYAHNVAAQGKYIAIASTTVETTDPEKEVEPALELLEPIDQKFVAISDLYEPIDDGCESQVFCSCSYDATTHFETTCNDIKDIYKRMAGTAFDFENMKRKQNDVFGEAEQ

| Target | log2 fold change |
| --- | --- |
| GSK3B isoform 2 (UniProt P49841) | 0.027 (inactive) |
| GDI1 (UniProt P31150) | 0.014 (inactive) |
| HMGCR isoform 3 (UniProt P04035) | 0.032 (inactive) |
| FBL (UniProt P22087) | 0.013 (inactive) |
| HMG20A (UniProt Q9NP66) | 0.017 (inactive) |
| HDAC2 (UniProt Q92769) | -0.012 (inactive) |
| GCLM (UniProt P48507) | -0.019 (inactive) |
| H1FX (UniProt Q92522) | 0.016 (inactive) |
| HMGN1 (UniProt P05114) | 0.066 (inactive) |
| GDPD1 (UniProt Q8N9F7) | -0.018 (inactive) |
| IFT74 (UniProt Q96LB3) | -0.352 (inactive) |
| GLCCI1 (UniProt Q86VQ1) | -0.006 (inactive) |
| GSTP1 (UniProt P09211) | -0.016 (inactive) |
| HNRNPF (UniProt P52597) | -0.034 (inactive) |
| HSPA8 (UniProt E9PK54) | 0.032 (inactive) |
| GNPAT (UniProt O15228) | -0.001 (inactive) |
| GTF2E1 (UniProt P29083) | -0.002 (inactive) |
| H2AFX (UniProt P16104) | 0.072 (inactive) |

| Target | log2 fold change |
| --- | --- |
| FOXK1 (UniProt P85037) | -0.307 (inactive) |
| GABARAPL1 isoform 2 (UniProt Q9H0R8) | -0.029 (inactive) |
| HOOK3 (UniProt Q86VS8) | -0.008 (inactive) |
| FECH isoform 2 (UniProt P22830) | 0.206 (inactive) |
| HPCAL1 (UniProt P37235) | 0 (inactive) |
| GOLPH3 (UniProt Q9H4A6) | -0.014 (inactive) |
| HIST2H2BF isoform 2 (UniProt Q5QNW6) | 0.046 (inactive) |
| HDAC7 isoform 5 (UniProt Q8WUI4) | 0.007 (inactive) |
| HEXA (UniProt P06865) | 0.007 (inactive) |
| HDAC6 (UniProt Q9UBN7) | -0.007 (inactive) |
| IFRD2 isoform 2 (UniProt Q12894) | 0.084 (inactive) |
| GSTT1 (UniProt P30711) | 0.033 (inactive) |
| H2AZ1 (UniProt P0C0S5) | -0.014 (inactive) |
| HSD17B12 (UniProt Q53GQ0) | 0.346 (active) |
| GNAS (UniProt Q5JWF2) | 0.043 (inactive) |
| GLA (UniProt P06280) | -0.021 (inactive) |
| GLUL (UniProt P15104) | 0.022 (inactive) |
